One may read the inhibition as the drop in the measured response relative to a control, in per cent.

The whole screen tested about 100,000 compounds, of which about 770 (0.77%) were called active. The list comes from a sample in which actives are over-represented; it also holds similar structures and randomly drawn compounds. A number with no mark means an inactive call. Rule as the data show it: active = inhibition above about 50%; inactive = the rest.

Data on 38 compounds can be found in PubChem BioAssay AID372 (MTDP, 2006).

The assay addresses Gag-Pol polyprotein (Human immunodeficiency virus type 1 group M subtype B (isolate HXB2)) (UniProt P04585). The assay can be described thus: RNase H inhibition, HIV 1 Gag Pol polyprotein, FRET biochemical assay, screening (AID 372). As to conditions: HIV-1 RT RNase H, FRET RNA/DNA substrate fluorescence; at 10 µM; active compounds read high.
Regarding `NC1=NC(=O)/C(=C/c2ccc(OS(=O)(=O)c3ccc4ccccc4c3)cc2)S1`, the inhibition is 20%.

As to `O=C(COc1ccc(Cl)cc1Cl)Nc1ccc(NC(=O)COc2ccc(Cl)cc2Cl)cc1`, the inhibition is 52% (active).

Regarding `O=C(NCCCN1CCOCC1)/C(=C/c1ccc(-c2ccc(Cl)cc2)o1)NC(=O)c1ccccc1`, the inhibition was 0%.

On to `COc1ccc(-c2cc(-c3ccccc3)nc(-c3ccc(C)o3)c2)cc1`, for which the inhibition was 16%.

With `COc1ccc(-c2nc3cc(NC(=S)NC(=O)c4ccccc4C)ccc3o2)cc1`, the inhibition was 7%.

On to `COC(=O)c1c(NC(=O)c2ccccc2Br)sc(C)c1C`, for which the inhibition was 23%.

As to `O=[N+]([O-])c1ccc(N/N=C/c2ccc(O)c(Br)c2)cc1`, the inhibition is 50% (active).

As to `Cc1ccc(NC(=S)NC(=O)c2ccccc2Cl)cc1C`, the inhibition was 11%.

As for `Cc1cc(N2Cc3ccccc3C2)ccc1/C=C1\C(=O)NC(=O)N(Cc2ccco2)C1=O`, the inhibition is 42%.

Regarding `NC(=O)c1cnn2c1NC(c1ccco1)CC2C(F)(F)F` (stereo not drawn), the inhibition was 0%.

Regarding `CCN1C(=O)/C(=C\c2cc(Cl)ccc2O)SC1=S`, the inhibition was 16%.

For the compound `CCOC(=O)C1=C(C)N=c2s/c(=C/c3ccc(-c4cccc(C(F)(F)F)c4)o3)c(=O)n2C1c1cccs1` (stereo not drawn), the inhibition is 6%.

On to `Cc1sc(NC(=O)/C=C/c2ccc(Cl)cc2Cl)c(C(N)=O)c1C`, for which the inhibition was 26%.

As to `COc1ccc(N(CC(=O)N2CCCCC2)S(=O)(=O)c2ccccc2[N+](=O)[O-])c(OC)c1`, the inhibition is 2%.

`O=C1C(=O)N(c2ccccc2)C(c2ccc([N+](=O)[O-])cc2)/C1=C(/O)c1ccccn1` (stereo not drawn): the inhibition is 0%.

Regarding `COc1cc([N+](=O)[O-])ccc1NC(=O)c1ccccc1`, the inhibition was 16%.

In the case of `CCOc1ccc(NC(=O)c2c(N)sc(-c3ccccc3)c2C)cc1`, the inhibition is 23%.

In the case of `COc1ccccc1CC(=O)Nc1nccs1`, the inhibition is 14%.

Turning to `COc1ccc(/C=C2/SC(=S)NC2=O)cc1I`, the inhibition is 39%.

On to `COc1ccc2oc(C)c(C(O)c3ccccc3)c2c1` (stereo not drawn), for which the inhibition is 0%.

As for `CCC(=O)Nc1ccc(NC(=O)COc2ccc(Cl)cc2Cl)cc1`, the inhibition was 27%.

Consider `C[n+]1cccc(C(=O)NCCOC(=O)c2ccc(F)cc2)c1`, for which the inhibition is 0%.

As to `Cc1ccc(-c2nc3ccccc3o2)cc1NC(=O)COc1ccccc1C`, the inhibition is 50% (active).

As to `Cc1ccc(-n2nc3ccc(NC(=O)c4ccc([N+](=O)[O-])cc4)cc3n2)cc1Cl`, the inhibition is 53% (active).

With `CCCCC(O)(CCCC)c1ccccc1O`, the inhibition was 3%.

As to `CCOC(=O)c1c(NC(=O)c2cc(-c3ccc(C(C)C)cc3)nc3ccccc23)sc(C(N)=O)c1C`, the inhibition was 55% (active).

Turning to `Cc1ccc(C(=O)NC(=S)Nc2ccc(Cl)cc2)cc1C`, the inhibition was 3%.

For `CCCC1=C(C(=O)OCC)C(c2cccs2)C(C#N)=C(N)O1` (stereo not drawn), the inhibition was 56% (active).

For the compound `COc1ccc(OC)c(CN2CCN(Cc3cccc(Br)c3)CC2)c1`, the inhibition was 5%.

As for `CCN(CC)C(=O)c1sc(NC(=O)/C=C/C(=O)O)c(C(=O)OC)c1C`, the inhibition is 70% (active).

For `COc1ccc(C(=O)Nc2ccc(/C=C/C(=O)c3ccccc3)cc2)cc1`, the inhibition is 8%.

In the case of `Cc1ccc(N2C(=O)c3ccccc3C2=O)cc1C`, the inhibition is 5%.

With `CC(=O)N1c2ccccc2C(C)=CC1(C)C`, the inhibition was 3%.

On to `Cc1ccccc1OCC(=O)Nc1ccc2nn(-c3ccccc3)nc2c1`, for which the inhibition was 8%.

Take `CC(Oc1ccc(Br)cc1)C(=O)N/N=C/c1ccc(N(C)C)cc1` (stereo not drawn): the inhibition was 8%.

`O=C(O)c1ccc2c3c(cccc13)C(=O)N(c1ccccc1)C2=O`: the inhibition is 21%.

`CCN(CC)c1nc2c(s1)C(=O)CC(C)(C)C2`: the inhibition was 0%.

On to `O=C(Nc1ccc(NC(=O)c2cc([N+](=O)[O-])cc([N+](=O)[O-])c2)cc1)c1cccc(Br)c1`, for which the inhibition is 12%.
